From PubChem
DAX1 inh-1: inhibitors of human orphan nuclear receptor DAX1 (NR0B1); P51843; HEK293 Gal4-DAX1 luciferase reporter, luminescence; inhibition, % at 6.75 µM; actives 0.99% (n = 340,000);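 active = inhibition above the mean over all tested compounds plus 3 SD, cut at about 4.2% in these data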;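 note: 0% = DAX1-transfected cells with DMSO and 100% = empty-vector control cells with DMSO; inhibition shows as a rise in luminescence from relieved DAX1 repression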
Target sequence (P51843 207-470 limits assumed): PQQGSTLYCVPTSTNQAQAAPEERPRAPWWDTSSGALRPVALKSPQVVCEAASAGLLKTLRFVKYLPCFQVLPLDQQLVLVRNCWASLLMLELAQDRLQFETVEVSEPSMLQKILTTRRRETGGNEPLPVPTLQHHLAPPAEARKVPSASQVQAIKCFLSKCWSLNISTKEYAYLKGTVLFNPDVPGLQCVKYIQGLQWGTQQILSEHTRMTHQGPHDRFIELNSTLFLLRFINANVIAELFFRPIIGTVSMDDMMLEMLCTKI
ssDAF12 agonist: activators of S. stercoralis DAF-12 nuclear receptor; activation, % at 6.8 µM; HEK293 ssDAF-12/GRIP1 lit1-tk-luc reporter, luminescence; % of 3 µM dafachronic acid response; actives 1% (n = 370,000);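 active = activation above the mean over all tested compounds plus 3 SD, cut at about 0.9% in these data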;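 note: 0% = DMSO-only wells and 100% = 3 µM delta7-dafachronic acid wells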
hcDAF12 agonist: H. contortus DAF-12 activation, primary screen. actives 1.4% (n = 370,000). HEK293 hcDAF-12 lit1-tk-luc reporter, luminescence; 0% DMSO, 100% Δ7-dafachronic acid. activation, % at 6.8 µM. AID 652067;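 active = activation above the mean of all tested compounds plus 3 SD, cut at about 5.5% in these data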;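 note: 100% = response to 3 µM Δ7-dafachronic acid high control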
DAX1 inh-2: inhibitors of DAX1 repression of SF-1 activated StAR promoter | inhibition, % at 6.8 µM | actives 1.1% (n = 370,000) | HEK293T StAR-luciferase reporter, SF-1/DAX-1 repression relief | AID 652010;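 active = inhibition above the mean over all tested compounds plus 3 SD, cut at about 3.6% in these data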;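 note: 0% = DAX-1 cells with DMSO and 100% = cells lacking DAX-1 with DMSO; higher inhibition means more luminescence from relief of DAX-1 repression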
hgDAF12 agonist: activates the H. glycines DAF-12 receptor ligand-binding domain; activation, % at 6.8 µM; HEK293 GAL4-hgDAF12 UAS-luciferase reporter, agonist luminescence; normalized to butyrate control; actives 1.8% (n = 370,000);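 active = activation above a cutoff set at the mean of all screened compounds plus 3 SD, cut at about 10% in these data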;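 note: 0% = DMSO wells and 100% = sodium butyrate wells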
Active calls of the source: *; / = no result given. An excerpt weighted towards active compounds, which were near 4.1% of everything screened.

SMILES	DAX1 inh-1	ssDAF12 agonist	hcDAF12 agonist	DAX1 inh-2	hgDAF12 agonist
O=C(NCC(=O)N1CCCCCC1)c1ccc(Br)cc1	4.4*	-1.3	-0.5	0.1	2.2
Cc1ccc(N2CCN(c3ccc(NCc4nc5ccccc5n4C)cc3)CC2)cc1	-0.3	-0.4	3.0	0.1	1.3
O=C(Nc1ccc2c(c1)OCO2)c1cc(C2CCCCN2S(=O)(=O)Cc2ccccc2)on1 (configuration not stated)	/	-1.2	3.8	4.4*	10.9*
O=C(Nc1cccc(-c2ccc(N3CCOCC3)nn2)c1)c1ccc([N+](=O)[O-])cc1	1.2	-0.2	3.0	1.6	8.7
Cc1ccc(NC(=O)c2ccccc2SCC(=O)N2CCCC2)cc1S(=O)(=O)N(C)C	0.0	-1.3	-0.3	-0.1	-1.9
c1ccc(CCc2nc(-c3ccccn3)no2)cc1	1.8	-1.4	1.8	3.6	9.4
O=C(Nn1c(-c2ccc(Br)cc2)nc2ccccc2c1=O)c1ccncc1	-0.5	0.4	5.3	1.0	12.7*
COc1ccccc1NC(=O)OC1CCC12CCCCC2 (configuration not stated)	/	-1.7	-2.8	-1.2	3.5
CCOc1ccc(-n2c(SCC(=O)Nc3cccc4ccccc34)nnc2-c2ccccc2)cc1	/	-1.4	1.2	-0.2	-1.4
CC(C)[C@H]1COc2c3ccccc3nn21	/	-0.1	1.6	1.7	4.5
CC(C)CC(c1nc2ccccc2[nH]1)n1c(-c2ccccc2Br)nc2ccccc21 (configuration not stated)	/	-0.6	2.0	-1.5	0.2
Cc1cc(-c2ccc(Cl)cc2)n2nc(C)cc2n1	-0.4	-1.3	1.0	0.0	0.7
CCC(CO)Nc1ccn2nc(-c3cccs3)cc2n1 (configuration not stated)	/	-0.4	3.6	3.9*	11.2*
O=C(OCCc1ccccc1)c1cc(O)c(O)c(O)c1	0.6	0.0	6.2*	2.1	-1.7
COc1ccc2c(C(=O)c3ccc(C)cc3)n(CCCC(N)=O)[n+]([O-])c2c1	-0.8	0.3	6.1*	0.0	0.6
COc1ccccc1C(=O)Nc1nnc(-c2ccc(F)cc2)s1	-0.8	-0.5	4.0	0.6	2.9
CC(CCN1CCC(C(O)(c2ccccc2)c2ccccc2)CC1)Oc1cccc(Cl)c1 (configuration not stated)	/	-0.6	3.8	-0.1	0.2
O=C(NCCSc1ccccc1)c1ccccc1Cl	0.5	0.2	1.4	2.9	14.7*
CC1CC2CCCC(O)=C2C(=O)O1 (configuration not stated)	4.3*	-0.5	1.4	-0.7	-0.6
CC1CC(Nc2ccccc2N)=CC(=O)O1 (configuration not stated)	2.9	0.3	5.8*	1.7	9.9
O=C(NC1CCCCC1)c1ccc2c(c1)S(=O)(=O)c1ccccc1C2=O	5.0*	-1.4	-1.4	0.1	1.6
O=C(NCC(=O)N1CCN(c2ccccc2)CC1)c1ccc(Cl)cc1	4.9*	-1.2	-1.6	0.2	-2.9
O=C(NCCCn1ccnc1)c1ccc(Cl)cc1[N+](=O)[O-]	0.0	-1.1	1.2	0.0	0.8
Cc1ccc(/C=N\NC(=O)COc2ccc(C)cc2[N+](=O)[O-])cc1	7.0*	-1.4	0.0	0.3	1.1
O=C(COc1ccc(Cl)cc1Cl)Nc1cccc(-c2ccc(N3CCOCC3)nn2)c1	-0.1	-0.6	2.5	2.6	3.9
SMILES	DAX1 inh-1	ssDAF12 agonist	hcDAF12 agonist	DAX1 inh-2	hgDAF12 agonist
COc1ccc(N=Cc2c[nH][nH]c2=O)cc1	-0.2	-0.5	-0.4	0.5	-2.5
Cc1ccsc1/C=N\NC(=O)c1cc(C(C)(C)C)[nH]n1	2.4	-0.7	2.4	2.5	10.8*
CCOC(=O)c1oc2ccc(CNCCO)c(Cl)c2c1C	2.0	0.1	6.1*	2.8	7.8
CC1CCC(=NNC(=O)c2ccccc2-n2cccc2)CC1 (configuration not stated)	0.9	-1.5	-1.0	2.1	-0.9
COc1ccc2c(c1OC)C(=O)OC2Nc1nc(-c2cc3cc(Br)ccc3oc2=O)cs1 (configuration not stated)	4.8*	-0.6	0.7	2.1	10.6*
C=CCNC(=O)NC(=O)COC(=O)CNS(=O)(=O)c1ccc(F)c(F)c1F	5.2*	-1.1	-0.1	-0.5	-0.6
CCN(CC)c1ccc(C=C2C(=O)OC(C)(C(C)(C)C)OC2=O)cc1 (configuration not stated)	4.9*	-1.3	0.9	-0.8	0.1
Cc1cccc(CCNc2nc3ccc(C)cc3n3cnnc23)c1	5.0*	-1.9	0.1	-0.5	1.1
COC(=O)[C@]12C[C@H](CC(=O)NCc3cccs3)C(=O)N(CCC3=CCCCC3)C1=C[C@H](C(C)(C)C)O[C@@H]2C	/	-1.3	0.7	-0.8	1.4
Cc1[nH]c2ccccc2c1/C=N/NC(=O)CCC(=O)NCc1ccccc1	1.0	0.5	1.8	-0.1	5.9
Cn1c(SCc2cccc(F)c2)nnc1-c1ccccn1	5.2*	-1.0	0.1	0.6	3.7
Clc1ccc2nc(-c3ccccn3)c(Nc3ccc4c(c3)OCO4)n2c1	-2.4	-1.2	-0.8	0.8	13.2*
COc1ccc(C2=Nc3ccccc3NC(=O)C2N(C(=O)c2cnc(C)cn2)c2ccc(N3CCOCC3)cc2)cc1 (configuration not stated)	/	-1.1	0.4	3.7*	4.9
CCCCOc1ccc(-c2csc(N)n2)cc1[N+](=O)[O-]	2.7	-0.5	1.8	2.0	10.8*
Cc1cc(C)cc(NC(=O)[C@H](Cc2c[nH]c3ccccc23)NC(=O)[C@@H]2Cc3ccccc3CN2)c1	-0.6	-1.0	6.2*	-0.7	-1.7
C[C@@H]1CCCCO[C@H](CN(C)Cc2ccc(C(=O)O)cc2)[C@@H](C)CN([C@H](C)CO)C(=O)c2cc(NC(=O)CCC(F)(F)F)ccc2O1	0.8	-1.3	-1.8	0.1	-0.4
CC(=O)c1cc(-c2ccccc2)n(CC(=O)NCc2ccccc2Cl)c1C	/	0.0	2.7	-0.5	0.7
O=C(O)c1cc(OCc2ccccc2)cc(OCc2ccccc2)c1	-0.3	-1.3	0.2	-0.1	2.4
COCCCNC(=O)c1oc2ccc(S(=O)(=O)N3CCOCC3)cc2c1C	4.9*	-1.4	-0.7	0.3	1.9
Clc1ccc(Cn2c(/C=C/c3ccco3)nc3ccccc32)cc1	1.8	-1.0	0.6	-0.3	-0.2
CCCN1CCN(CC(=O)Nc2nc3ccccc3s2)CC1	1.8	1.2*	5.5	0.3	1.6
O=C(Nc1ncc(Cc2ccc(SC(F)F)cc2)s1)c1ccc(OC(F)F)cc1	2.7	-0.3	-2.1	0.4	3.1
CCCn1c(CCC(=O)O)nc2cc(S(=O)(=O)N(CC)CC)ccc21	-1.5	-1.6	1.7	0.1	2.0
O=C(NCSc1ccncn1)c1ccccc1	4.9*	-1.5	-1.3	-0.2	1.8
